HepG2 tox = HepG2 cytotoxicity, counter-screen for TGF-b inhibitors. HepG2 CAGA-GFP viability, ATP luminescence, 18 h. Potency, µM (top dose mostly 46.1 µM), for inactives: at the top dose activity change, negative = cytotoxicity, actives largely listed as cytotoxic. 410,000 tested, 0.76% active. AID 588856; note: potency is the fitted concentration of half-maximal effect
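CellTiter-Glo luminescence gave cytotoxicity after 18 hours at 37 degrees C. The cells were HepG2 CAGA-GFP in 1% FBS DMEM, stimulated with 500 pg/mL TGF-beta after compound addition. %Activity was normalised to no-cell wells (complete cell-killing) and DMSO (no toxicity), and curves were fitted and classified.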
ATXN2 expr inh = ATXN2 expression inhibition; HEK-293 ATXN2-luciferase reporter, luminescence, 24 h; Potency, µM (top dose mostly 57 µM), without a hit: top-dose activity change, negative = inhibition, actives largely listed as inhibitors; 360,000 tested, 0.72% active; AID 1745845; note: potency is the fitted concentration of half-maximal effect; % is set by controls: 0 for no effect and ±100 for the full control effect; nearly all actives have a fitted effect of over 55% in size
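ATXN2-luciferase reporter cells (luciferase flanked by upstream and downstream ATXN2 gene portions) were treated 24 h at 37 °C with compounds at up to 57 uM. SteadyGlo luminescence gave expression; GF-AFC fluorescence gave viability.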
S2 tox = cell viability loss in ATXN counter-screen | 400,000 tested, 0.49% active | Potency, µM (doses to about 56.7 µM), usual class: cytotoxic | S2 cells (HEK-293 line with an ATXN2-luciferase reporter) viability, CellTiter-Fluor protease fluorescence, 24 h | AID 651635; note: potency is the fitted concentration of half-maximal effect; nearly all actives have a fitted effect of over 40% in size
IL1B secr inh = blocks inflammasome-driven IL-1 beta release; THP-1 LPS/ATP IL-1B secretion, AlphaLISA, 16 h; active compounds read low; activity change, % at 57.5 µM; 360,000 tested, 4.7% active; in the data active = activity change below about -50%; inconclusive = mostly about -30% to -49%; note: % is set by controls: 0 for no effect and ±100 for the full control effect
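Secreted IL-1B measured by AlphaLISA bead assay after 16 h compound exposure of THP-1 cells; compounds (final up to 57.5 uM) added 1 h before LPS (250 ng/mL) and ATP (1.25 mM) stimulation; lower signal means less secretion.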
TGFb inhibitor = TGF-b pathway inhibition | HepG2 CAGA-GFP TGF-b/SMAD3 reporter, GFP fluorescence, 18 h; TGF-beta stimulated, 500 pg/mL final | Potency, µM (doses to about 46.1 µM), for inactives: at the highest dose activity, negative = inhibition, actives largely listed as inhibitors | 410,000 tested, 1.2% active; note: potency is the fitted concentration of half-maximal effect; % is set by controls: 0 for no effect and ±100 for the full control effect; nearly all actives have a fitted effect of over 65% in size
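Inhibition was scored as loss of TGF-beta-induced (500 pg/mL final, 18 hours, 37 degrees C) GFP in HEPG2 cells carrying a CAGA-GFP reporter, in DMEM with 1% FBS. Well GFP was summed per cell; Activity was normalised to unstimulated and stimulated DMSO wells, then concentration-response fitting.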
* = called active by the depositor; i = inactive; ? = inconclusive; . = no result shown. In the library only some 5.7% were active in any assay of this set; here they are far more common. Unless noted, calls come from the whole dose curve; as a rule, active = well fitted curve in the direction sought with a large enough effect; inconclusive = small, poorly fitted or top-dose-only effect, or another doubt; inactive = no such curve, though single readings can be large; an effect the other way counts as inactive or inconclusive.

SMILES	HepG2 tox	ATXN2 expr inh	S2 tox	IL1B secr inh	TGFb inhibitor
COc1ccc(-c2cc(C(F)(F)F)n3ncc(C(=O)N(C)Cc4ccccc4)c3n2)cc1	-9%	0%	i	-56*	-18%
CCC(C(=O)O)c1ccc(N2Cc3ccccc3C2=O)cc1 (stereo unspecified)	.	34%	i	.	.
COc1ccc2c(c1)C=C(CN1CCC(CO)(CCc3ccccc3)CC1)CO2	-24%	-18%	i	-60*	-24%
O=C(Nc1ccc(F)cc1F)c1cccc(C(=O)Nc2ccc(F)cc2F)n1	-25%	2.5µM*	4.5µM*	14	-8%
COc1cc(/C=C/c2ccc3c(Br)cc(Br)c(O)c3n2)ccc1O	-45%	.	?	25	?
COc1ccc(Cl)cc1NC(=S)NNC(=O)C1(C)CC1(Cl)Cl (stereo unspecified)	-42%	-11%	i	?	20µM*
Nc1nnnn1/N=C/C=C/c1ccccc1	6%	36%	i	-2	-20%
[O-]/C(=C(\C(=S)Nc1cccc2ccccc12)[n+]1cccc(CO)c1)c1ccc(Cl)s1	-111%	-15%	?	0	?
COc1ccc2c(C)nc(Nc3nc(C)c(C)c(=O)[nH]3)nc2c1	-12%	111%	i	-100*	0%
CCCCC(CC)C(=O)Oc1ccc(O)c(C(C)(C)C)c1 (stereo unspecified)	-95%	-34%	?	-96*	14µM*
CCCOc1ccc(-c2nc(N3CCN(CC)CC3)c3ccccc3n2)cc1	-51%	.	?	-57*	?
CC1=C(C(=O)Nc2cccnc2)C(c2ccc(F)cc2)n2nc(-c3cccc(C)c3)nc2N1 (stereo unspecified)	-9%	14%	i	.	-4%
CCCCNC(=O)Cn1c(SCc2cccc(F)c2)nc2ccncc21	-9%	.	.	.	-11%
CCOC(=O)c1c(C)[nH]c(N=Nc2cccc(OC)c2)c1C	-22%	111%	?	-67*	3%
Cc1cccc2c1-c1sc(C(=O)NCCCN3CCCC(C)C3)cc1CO2 (stereo unspecified)	-100%	35µM*	?	-18	?
CCN1C(=NCC(C)C)N[C@@H](c2cccc(F)c2)C(C(=O)OC)=C1C	7%	-4%	i	-16	7%
O=C(Nc1cc(Cl)ccc1O)c1cc2n(n1)C(C(F)(F)F)CC(c1ccc3c(c1)OCO3)N2 (stereo unspecified)	-39%	?	i	-87*	?
CCC1(C2CCN(C(=O)c3cc(F)ccc3F)CC2)NC(=O)N(CCc2scnc2C)C1=O (stereo unspecified)	.	.	i	.	.
CC(=O)c1cccc(NC(=O)CSc2n[nH]c(-c3ccncc3)n2)c1	1%	5%	i	62	-20%
COc1ccc(Cl)cc1Cn1c(C)c(C(=O)NCc2ccccc2C(F)(F)F)sc1=O	-19%	-7%	i	-6	-15%
CCCCNC(=O)CCCN1C(=O)CCn2nc(-c3cccn3C)cc21	1%	3%	i	.	-2%
CC(=O)c1ccc(NC(=O)CSc2cn(CC(=O)N3CCCCCC3)c3ccccc23)cc1	-22%	.	.	.	-14%
CCOC(=O)Cn1c(C(F)(F)F)nc2nc(Cl)c(Cl)nc21	-8%	-22%	i	-92*	?
COc1cccc(C2(CC(=O)N3CCCOc4c(cccc4OC)C3)CC(=O)N(C)C2=O)c1 (stereo unspecified)	.	.	i	.	.
CCCCN(C)CCCNC(=O)C1CCN(c2nc3ccc(CC)cc3s2)CC1	14µM*	?	.	.	?
SMILES	HepG2 tox	ATXN2 expr inh	S2 tox	IL1B secr inh	TGFb inhibitor
CC1CCN(C(=O)c2ccc(SCc3ccccc3F)c([N+](=O)[O-])c2)CC1	9%	-17%	?	-60*	2%
O=C(O)CCCNc1cc(N2CCN(C(=O)c3ccco3)CC2)c2noc3c2c1C(=O)c1ccccc1-3	-36%	?	?	?	76%
CC(C)CC(=NNC(=O)c1ccncc1)c1cc(Cl)ccc1O	7.1µM*	2.8µM*	?	64	-1%
O=C(NC[C@H](O)CO)c1ccncc1Nc1ccc(I)cc1F	.	2%	.	.	.
COc1cc(NC(=O)CCn2c(-c3ccccc3)cc(C(C)=O)c2C)cc(OC)c1	-23%	.	.	.	-12%
O=C(Nc1cccc(Cl)c1Cl)c1cc(S(=O)(=O)N2CCCCC2)ccc1F	7%	.	.	.	31%
CC1CCc2c(sc(/N=C/N(C)C)c2C#N)C1 (stereo unspecified)	-26%	17%	i	-63*	-8%
Cc1oc(-c2ccccc2F)nc1CS(=O)(=O)CC(=O)NC(C)CCc1ccccc1 (stereo unspecified)	-20%	-23%	i	-5	?
O=C(NC(c1ccc(-c2ccccc2)cc1)c1cnccn1)C1CCN(CCOc2ccc(F)cc2)CC1 (stereo unspecified)	18µM*	?	?	-54*	13µM*
COc1cc2nc(-c3cc(F)ccc3O)nc(N[C@@H]3CNC[C@@H]3C(C)(C)O)c2cc1OC	.	22µM*	.	.	.
O=C(NNc1nc2ccccc2o1)c1ccccc1	-25%	1.6µM*	i	-14	18%
CCOc1ccc2c3c(c(=O)oc2c1OCC)CCCC3	-7%	5%	?	-52*	-4%
COc1ccc([C@@H]2CC(=O)c3c(O)cc(O[C@@H]4O[C@H](CO[C@@H]5O[C@@H](C)[C@H](O)[C@@H](O)[C@@H]5O)[C@@H](O)[C@H](O)[C@@H]4O)cc3O2)cc1O	.	12%	.	.	.
CC(Oc1ccc2c(c1)c1ccnc3c4ccccc4c(=O)n2c13)C(=O)NCCN1CCOCC1 (stereo unspecified)	11µM*	-2%	i	-51*	0%
CCCSS/C(CCO)=C(\C)N(C=O)Cc1cnc(C)nc1N	.	?	i	.	.
CCN(CC)C(=O)CSc1nc2cc(OC)c(OC)cc2c(=O)n1Cc1ccc(Cl)cc1	-4%	.	.	-53*	1%
C=CC1=C(C(=O)O)N2C(=O)[C@@H](NC(=O)/C(=N/OCC(=O)O)c3csc(N)n3)[C@H]2SC1 (stereo in doubt)	.	.	i	.	.
Cc1ccc(NC2=CC(=O)C(=O)c3ccccc32)cc1	5µM*	-28%	?	-93*	2.8µM*
O=C(NCCCN1CCOCC1)c1cc(-c2ccccc2)on1	-36%	3%	i	-2	0%
CCOc1ccc(S(=O)(=O)NCCC(=O)Nc2cccc(C(=O)OC)c2)cc1	-9%	9%	i	-74*	50%

High-throughput results deposited in PubChem by National Center for Advancing Translational Sciences (NCATS).
